According to PubChem BioAssay AID1508600 (Functional Genomics Laboratory (NCATS/FGL), 2020):
Hit rate of the full screen: of about 53,000 sequences, about 3,700 (7%) were called active.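 Rule for the calls: active = gene knockdowns whose robust z-score for IL-1 alpha signal is at least 2 or at most -2, so actives lie on both sides; inactive = the rest.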 The entries come from a sample that favours actives as a whole.

test: Components of the Cytosolic LPS Sensing Pathway: Gene Identification via Genome-wide siRNA Screen; settings: RAW264.7 macrophages, IL-1a HTRF, actives lie on both sides, screened at 100 nM (by protocol), cells primed 5 h with Pam3CSK4 first;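 note: robust z of the log signal after scaling to non-targeting control siRNA wells of the plate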
In short: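 Supernatant IL-1a by HTRF from RAW264.7 cells primed with Pam3CSK4 (5 hours) and transfected with LipidA (24 hour) after 48h siRNA knockdown at 100 nM; cell viability checked with CellTiter-Glo.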

z-score, inactive:
GGAUACAAGAAACCUUAAGTT against Os9 1.09, GACUCCCAGCUGGCUAUGATT against Ifna9 0.583, GGAUUUGGCAACAGACUUUTT against Ryr2 -0.391, GGCCCUGAACUGGUUUUGUTT against Osbpl10 -0.119, CCAGUUUGCACAAGUUUUCTT against Fyco1 1.94, GGUCACCCUGUUUAGGCCUTT against Fgd3 0.571, GGCCAUAAAACAUAAGCUATT against Tmem17 0.163, GGCUUCAGCAAAGACAAUGTT against Ache -1.07, CCCGUUCGUGCAUGAGUUATT against Lpcat4 0.532, GCUUACUACCAUUGGGAAUTT against Samt2 1.65, GGGACAUUUCUAUUAGAAUTT against Snx24 -0.95, GGGCAUUAAGACAAAGAGUTT against Fam3c 0.769, CCAUCCUAAGCAGAGUCACTT against Frg2f1 -0.446, CCUGAUCUAAUCCUAAAUGTT against Pgr -0.171, GCUAGGAUUGUUCACAAACTT against Spdef -0.707, ACCUCAAGACAGUGCAAAUTT against H2bc4 -1.41, GCCUGGUCUCACUAUGUAGTT against Hpvc2 0.129, GGUCAACAUUAAAAUACUGTT against Map2k4 -0.0649, GGAUGGACUUCGUCAUGAATT against Cplx2 0.55, GCACUACCUGUAUUAAACUTT against Efhd2 -0.652, GGGAGACCGGCAAAAAAAATT against Pde1b 0.999, GGCCAUAUUUGUGACUGUGTT against Hao1 -1.58, GACCUGUUUUGUCUUUUGCTT against Ms4a4c 1.34

z-score, active:
CCUGGCACUCAUAGUAUACTT against Tm6sf2 -2.33, GGUGGAUUUUAAGUUUCCUTT against Aurkc 3.43, GGAAAACAUUAAGAAGGGCTT against Ccn2 3.41, GGCAUGUUCCUCAUAUGCCTT against Lrit1 -2.01, GGUUAGCAGGGACCUAAUGTT against Zfp94 2.57, CCCUCAACUUUCAGAUCAGTT against Naa10 2.81, GGACUUUACAAUAAAACAGTT against Dkk4 -2.2
